Only a selection was taken, and the strongest signals are over-represented in it overall.
Experiments:
Experiment in all cases: glycan array binding signal (z-score within array); higher = stronger binding
Conditions in all cases: glycan notation: IUPAC condensed, linker removed
[1] = molecular target: Fuc(a1-2)Gal
Method in brief: (§1)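 The binding signal is a Z-score computed within each array. Data were drawn from 3228 arrays in the Consortium for Functional Glycomics database, restricted to those with a known protein sequence. Scores were averaged over arrays of the same protein sequence at different concentrations or buffers, and over linkers, and negative values can be taken as non-binding.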

[2] = molecular target: Fuc(a1-2)Gal(b1-3)GalNAc(b1-4)[Neu5Ac(a2-3)]Gal(b1-4)Glc
Method in brief: as §1

[3] = molecular target: Fuc(a1-2)Gal(b1-3)GlcNAc
Method in brief: as §1

[4] = molecular target: Fuc(a1-2)Gal(b1-3)GlcNAc(b1-3)GalNAc
Method in brief: as §1

[5] = molecular target: Fuc(a1-2)Gal(b1-4)GlcNAc(b1-2)[Fuc(a1-2)Gal(b1-4)GlcNAc(b1-4)]Man(a1-3)[Fuc(a1-2)Gal(b1-4)GlcNAc(b1-2)Man(a1-6)]Man(b1-4)GlcNAc(b1-4)GlcNAc
Method in brief: as §1

[6] = molecular target: Fuc(a1-2)Gal(b1-4)GlcNAc(b1-3)Gal(b1-4)GlcNAc(b1-3)Gal(b1-4)GlcNAc
Method in brief: as §1

[7] = molecular target: Fuc(a1-2)Gal(b1-4)GlcNAc(b1-6)GalNAc
Method in brief: as §1

[8] = molecular target: Fuc(a1-2)Gal(b1-4)[Fuc(a1-3)]GlcNAc(b1-3)GalNAc
Method in brief: as §1

[9] = molecular target: Fuc(a1-2)[Gal(a1-3)]Gal(b1-3)GlcNAc(b1-2)Man(a1-3)[Fuc(a1-2)[Gal(a1-3)]Gal(b1-3)GlcNAc(b1-2)Man(a1-6)]Man(b1-4)GlcNAc(b1-4)[Fuc(a1-6)]GlcNAc
Method in brief: as §1

[10] = molecular target: Fuc(a1-2)[Gal(a1-3)]Gal(b1-4)Glc
Method in brief: as §1

[11] = molecular target: Fuc(a1-2)[Gal(a1-3)]Gal(b1-4)GlcNAc(b1-2)Man(a1-3)[Fuc(a1-2)[Gal(a1-3)]Gal(b1-4)GlcNAc(b1-2)Man(a1-6)]Man(b1-4)GlcNAc(b1-4)GlcNAc
Method in brief: as §1

[12] = molecular target: Fuc(a1-2)[GalNAc(a1-3)]Gal(b1-4)GlcNAc(b1-3)GalNAc
Method in brief: as §1

[13] = molecular target: Fuc(a1-2)[GalNAc(a1-3)]Gal(b1-4)[Fuc(a1-3)]GlcNAc(b1-3)GalNAc
Method in brief: as §1

[14] = molecular target: Fuc(a1-3)[Gal(b1-4)]GlcNAc(b1-6)[Neu5Ac(a2-3)Gal(b1-3)]GalNAc
Method in brief: as §1

[15] = molecular target: Gal(a1-2)Gal
Method in brief: as §1

[16] = molecular target: Gal(a1-3)Gal(b1-3)GlcNAc(b1-6)GalNAc
Method in brief: as §1

[17] = molecular target: Gal(a1-3)Gal(b1-4)GlcNAc
Method in brief: as §1

[18] = molecular target: Gal(b1-3)[Fuc(a1-4)]GlcNAc
Method in brief: as §1

[19] = molecular target: Gal(b1-3)[Fuc(a1-4)]GlcNAc(b1-3)Gal(b1-3)[Fuc(a1-4)]GlcNAc
Method in brief: as §1

[20] = molecular target: Gal(b1-4)GlcNAc(b1-2)Man(a1-6)Man(b1-4)GlcNAc(b1-4)GlcNAc
Method in brief: as §1

[21] = molecular target: Gal(b1-4)GlcNAc(b1-3)Gal(b1-4)GlcNAc
Method in brief: as §1

[22] = molecular target: Gal(b1-4)GlcNAc(b1-3)[Gal(b1-4)GlcNAc(b1-6)]Gal(b1-4)GlcNAc
Method in brief: as §1

[23] = molecular target: Gal(b1-6)Gal
Method in brief: as §1

[24] = molecular target: Gal3S(b1-4)[Fuc(a1-3)]Glc6S
Method in brief: as §1

[25] = molecular target: Gal6S(b1-3)GlcNAc
Method in brief: as §1

[26] = molecular target: GalNAc(a1-3)GalNAc(b1-3)Gal(a1-4)Gal(b1-4)Glc
Method in brief: as §1

[27] = molecular target: GalNAc4S6S(b1-4)GlcNAc
Method in brief: as §1

[28] = molecular target: GalNAc6S(b1-4)GlcNAc
Method in brief: as §1

[29] = molecular target: Glc(a1-4)Glc
Method in brief: as §1

[30] = molecular target: GlcNAc(a1-4)Gal(b1-4)GlcNAc(b1-3)Gal(b1-4)[Fuc(a1-3)]GlcNAc(b1-3)Gal(b1-4)[Fuc(a1-3)]GlcNAc
Method in brief: as §1

[31] = molecular target: GlcNAc(b1-2)Gal(b1-3)GalNAc
Method in brief: as §1

[32] = molecular target: GlcNAc(b1-2)[GlcNAc(b1-4)]Man(a1-3)[GlcNAc(b1-2)Man(a1-6)]Man(b1-4)GlcNAc(b1-4)GlcNAc
Method in brief: as §1

[33] = molecular target: GlcNAc(b1-2)[GlcNAc(b1-6)]Man(a1-6)[GlcNAc(b1-2)Man(a1-3)][GlcNAc(b1-4)]Man(b1-4)GlcNAc(b1-4)GlcNAc
Method in brief: as §1

[34] = molecular target: GlcNAc(b1-4)GlcNAc(b1-4)GlcNAc(b1-4)GlcNAc(b1-4)GlcNAc
Method in brief: as §1

[35] = molecular target: Man(a1-2)Man(a1-3)[Man(a1-2)Man(a1-6)]Man
Method in brief: as §1

[36] = molecular target: Man(a1-2)Man(a1-3)[Man(a1-2)Man(a1-6)]Man(a1-6)[Man(a1-2)Man(a1-2)Man(a1-3)]Man
Method in brief: as §1

[37] = molecular target: Man(a1-2)Man(a1-3)[Man(a1-2)Man(a1-6)]Man(a1-6)[Man(a1-2)Man(a1-2)Man(a1-3)]Man(b1-4)GlcNAc(b1-4)GlcNAc
Method in brief: as §1

[38] = molecular target: Neu5Ac(a2-3)Gal(b1-3)[Fuc(a1-4)]GlcNAc(b1-3)Gal(b1-3)[Fuc(a1-4)]GlcNAc
Method in brief: as §1

[39] = molecular target: Neu5Ac(a2-3)Gal(b1-4)GlcNAc(b1-2)Man(a1-3)[GlcNAc(b1-2)Man(b1-4)GlcNAc(b1-2)Man(a1-6)]Man(b1-4)GlcNAc(b1-4)GlcNAc
Method in brief: as §1

[40] = molecular target: Neu5Ac(a2-3)Gal(b1-4)GlcNAc(b1-3)GalNAc
Method in brief: as §1

[41] = molecular target: Neu5Ac(a2-3)Gal(b1-4)[Fuc(a1-3)]GlcNAc(b1-3)GalNAc
Method in brief: as §1

[42] = molecular target: Neu5Ac(a2-3)GalNAc(b1-4)GlcNAc
Method in brief: as §1

[43] = molecular target: Neu5Ac(a2-3)[Neu5Ac(a2-6)]GalNAc
Method in brief: as §1

[44] = molecular target: Neu5Ac(a2-6)Gal(b1-4)Glc
Method in brief: as §1

[45] = molecular target: Neu5Ac(a2-8)Neu5Ac(a2-8)Neu5Ac(a2-3)[GalNAc(b1-4)]Gal(b1-4)Glc
Method in brief: as §1

[46] = molecular target: Neu5Ac9Ac(a2-6)Gal(b1-4)GlcNAc
Method in brief: as §1

B1: Latrophilin-3 (Homo sapiens), Q9HAR2 (protein)
chain: MWPSQLLIFMMLLAPIIHAFSRAPIPMAVVRRELSCESYPIELRCPGTDVIMIESANYGRTDDKICDSDPAQMENIRCYLPDAYKIMSQRCNNRTQCAVVAGPDVFPDPCPGTYKYLEVQYECVPYKVEQKVFLCPGLLKGVYQSEHLFESDHQSGAWCKDPLQASDKIYYMPWTPYRTDTLTEYSSKDDFIAGRPTTTYKLPHRVDGTGFVVYDGALFFNKERTRNIVKFDLRTRIKSGEAIIANANYHDTSPYRWGGKSDIDLAVDENGLWVIYATEQNNGKIVISQLNPYTLRIEGTWDTAYDKRSASNAFMICGILYVVKSVYEDDDNEATGNKIDYIYNTDQSKDSLVDVPFPNSYQYIAAVDYNPRDNLLYVWNNYHVVKYSLDFGPLDSRSGQAHHGQVSYISPPIHLDSELERPSVKDISTTGPLGMGSTTTSTTLRTTTLSPGRSTTPSVSGRRNRSTSTPSPAVEVLDDMTTHLPSASSQIPALEESCEAVEAREIMWFKTRQGQIAKQPCPAGTIGVSTYLCLAPDGIWDPQGPDLSNCSSPWVNHITQKLKSGETAANIARELAEQTRNHLNAGDITYSVRAMDQLVGLLDVQLRNLTPGGKDSAARSLNKAMVETVNNLLQPQALNAWRDLTTSDQLRAATMLLHTVEESAFVLADNLLKTDIVRENTDNIKLEVARLSTEGNLEDLKFPENMGHGSTIQLSANTLKQNGRNGEIRVAFVLYNNLGPYLSTENASMKLGTEALSTNHSVIVNSPVITAAINKEFSNKVYLADPVVFTVKHIKQSEENFNPNCSFWSYSKRTMTGYWSTQGCRLLTTNKTHTTCSCNHLTNFAVLMAHVEVKHSDAVHDLLLDVITWVGILLSLVCLLICIFTFCFFRGLQSDRNTIHKNLCISLFVAELLFLIGINRTDQPIACAVFAALLHFFFLAAFTWMFLEGVQLYIMLVEVFESEHSRRKYFYLVGYGMPALIVAVSAAVDYRSYGTDKVCWLRLDTYFIWSFIGPATLIIMLNVIFLGIALYKMFHHTAILKPESGCLDNIKSWVIGAIALLCLLGLTWAFGLMYINESTVIMAYLFTIFNSLQGMFIFIFHCVLQKKVRKEYGKCLRTHCCSGKSTESSIGSGKTSGSRTPGRYSTGSQSRIRRMWNDTVRKQSESSFITGDINSSASLNREGLLNNARDTSVMDTLPLNGNHGNSYSIASGEYLSNCVQIIDRGYNHNETALEKKILKELTSNYIPSYLNNHERSSEQNRNLMNKLVNNLGSGREDDAIVLDDATSFNHEESLGLELIHEESDAPLLPPRVYSTENHQPHHYTRRRIPQDHSESFFPLLTNEHTEDLQSPHRDSLYTSMPTLAGVAATESVTTSTQTEPPPAKCGDAEDVYYKSMPNLGSRNHVHQLHTYYQLGRGSSDGFIVPPNKDGTPPEGSSKGPAHLVTSL
- glycan array binding signal (z-score) [1]: 0.041
- glycan array binding signal (z-score) [2]: -0.493
- glycan array binding signal (z-score) [3]: -0.169
- glycan array binding signal (z-score) [4]: 0.261
- glycan array binding signal (z-score) [5]: -0.478
- glycan array binding signal (z-score) [6]: 0.659
- glycan array binding signal (z-score) [7]: 2.91
- glycan array binding signal (z-score) [8]: 4.34
- glycan array binding signal (z-score) [9]: -0.721
- glycan array binding signal (z-score) [10]: 0.962
- glycan array binding signal (z-score) [11]: -0.684
- glycan array binding signal (z-score) [12]: -0.844
- glycan array binding signal (z-score) [13]: 4.19
- glycan array binding signal (z-score) [14]: -0.297
- glycan array binding signal (z-score) [15]: 2.83
- glycan array binding signal (z-score) [16]: -0.37
- glycan array binding signal (z-score) [17]: -0.823
- glycan array binding signal (z-score) [18]: -0.275
- glycan array binding signal (z-score) [19]: -0.618
- glycan array binding signal (z-score) [20]: 3.58
- glycan array binding signal (z-score) [21]: -0.111
- glycan array binding signal (z-score) [22]: 3.02
- glycan array binding signal (z-score) [23]: -0.409
- glycan array binding signal (z-score) [24]: -0.622
- glycan array binding signal (z-score) [25]: 0.183
- glycan array binding signal (z-score) [26]: -1.16
- glycan array binding signal (z-score) [27]: 1.42
- glycan array binding signal (z-score) [28]: 3.81
- glycan array binding signal (z-score) [29]: -0.053
- glycan array binding signal (z-score) [30]: 2.21
- glycan array binding signal (z-score) [31]: 1.25
- glycan array binding signal (z-score) [32]: 0.886
- glycan array binding signal (z-score) [33]: -0.448
- glycan array binding signal (z-score) [34]: 0.111
- glycan array binding signal (z-score) [35]: -1.71
- glycan array binding signal (z-score) [36]: 0.047
- glycan array binding signal (z-score) [37]: 1.12
- glycan array binding signal (z-score) [38]: 6.27
- glycan array binding signal (z-score) [39]: 0.035
- glycan array binding signal (z-score) [40]: 0.708
- glycan array binding signal (z-score) [41]: 3.18
- glycan array binding signal (z-score) [42]: -0.972
- glycan array binding signal (z-score) [43]: -1.4
- glycan array binding signal (z-score) [44]: 1.15
- glycan array binding signal (z-score) [45]: -1.01
- glycan array binding signal (z-score) [46]: -0.383

— the supplement of paper PMC8728848
